# From PubChem BioAssay (NCI)
# About 79,000 compounds went through this panel and 15% of them were active in at least one assay; those are over-represented in the sample as a whole. Unmarked numbers belong to inactive results. Activity calls are given as the source filed them. Cut-off read from the data, not from the text of the source: active = growth inhibition above about 70%; inactive = the rest.
# What was measured:
# [1] = NCI Yeast Anticancer Drug Screen. Data for the rad50 strain (AID 155);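 note: 0% = growth of vehicle-only cultures of the same strain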; details: S. cerevisiae rad50 strain growth inhibition, stronger effect = higher value
# Outline: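 Inhibition values express reduced yeast growth in compound-treated cultures relative to vehicle-treated controls.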
# [2] = NCI Yeast Anticancer Drug Screen. Data for the mec2-1 strain (AID 157); details: S. cerevisiae mec2-1 strain, stronger effect = higher value
# Outline: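 Vehicle-treated cultures served as reference for growth inhibition of compound-exposed mec2-1 yeast.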
# [3] = NCI Yeast Anticancer Drug Screen. Data for the sgs1 mgt1 strain (AID 161);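 note: 0% = growth of cultures given vehicle only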; details: S. cerevisiae sgs1 mgt1 strain, stronger effect = higher value
# Outline: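 Read-out: growth inhibition vs vehicle controls. Cells: mutant yeast strain deficient in DNA damage repair.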
# [4] = NCI Yeast Anticancer Drug Screen. Data for the cln2 rad14 strain (AID 165);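 note: 0% = growth equal to vehicle treated cultures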; details: S. cerevisiae cln2 rad14 strain, stronger effect = higher value
# Outline: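 Each compound was tested on cln2 rad14 yeast. Inhibition of growth was calculated against vehicle-exposed controls.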
# [5] = NCI Yeast Anticancer Drug Screen. Data for the bub3 strain (AID 167); details: S. cerevisiae bub3 mutant strain, stronger effect = higher value
# Outline: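 Steps: expose the mutant yeast strain to compound; grow alongside vehicle-treated cultures; measure growth; express inhibition against the vehicle cultures.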
# [6] = NCI Yeast Anticancer Drug Screen. Data for the mlh1 rad18 strain (AID 175); details: S. cerevisiae mlh1 rad18 strain growth inhibition, stronger effect = higher value
# Outline: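 Vehicle-treated cultures served as the reference for growth inhibition in a yeast strain carrying DNA damage repair alterations exposed to each compound.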
# [7] = at 5.0 µM (retest, dose inferred, filed as 0.5)
# [8] = at 50.0 µM (retest, dose inferred, filed as 5.0)
SMILES,"growth inhibition [1, 7]","growth inhibition [1, 8]",growth inhibition ([1]; at 50.0 µM),"growth inhibition [2, 7]","growth inhibition [2, 8]",growth inhibition ([2]; at 50.0 µM),"growth inhibition [3, 7]","growth inhibition [3, 8]",growth inhibition ([3]; at 50.0 µM),"growth inhibition [4, 7]","growth inhibition [4, 8]",growth inhibition ([4]; at 50.0 µM),"growth inhibition [5, 7]","growth inhibition [5, 8]",growth inhibition ([5]; at 50.0 µM),"growth inhibition [6, 7]","growth inhibition [6, 8]",growth inhibition ([6]; at 50.0 µM)
Fc1ccc(C2(CCCN3CCc4[nH]c5cc(F)ccc5c4C3)OCCO2)cc1,31%,97% (active),70.2% (active),27%,98% (active),79% (active),25%,99% (active),84.5% (active),18%,96% (active),83.3% (active),24%,98% (active),39.5%,29%,99% (active),91% (active)
C(=C/c1ccnc2ccccc12)/c1cccs1,-2%,93% (active),98.2% (active),1%,93% (active),98.8% (active),2%,91% (active),98.8% (active),0%,57%,98.1% (active),4%,81% (active),98.3% (active),-2%,94% (active),98.2% (active)
COc1ccc(CCBr)cc1,-1%,-17%,14.7%,-23%,-13%,14%,-15%,-7%,22.2%,17%,-1%,0.5%,-17%,-7%,18.1%,-27%,-41%,15.2%
CCOC1NC(=S)N(C2CCCCC2)C1(C)C (centres undefined),-2%,10%,10.8%,-2%,3%,1.1%,-1%,11%,11.8%,-2%,-11%,75.6% (active),-2%,-9%,-19%,-6%,1%,16.6%
N#CC1Sc2ccccc2N1C(=O)Oc1ccccc1 (centres undefined),3%,98% (active),98.8% (active),0%,98% (active),98.7% (active),5%,98% (active),98.8% (active),3%,97% (active),98.2% (active),15%,98% (active),99.1% (active),5%,98% (active),98.8% (active)
O=Cc1cc([N+](=O)[O-])ccc1O,95% (active),99% (active),93.8% (active),98% (active),99% (active),96.7% (active),86% (active),99% (active),98.5% (active),96% (active),99% (active),74.2% (active),97% (active),99% (active),94.8% (active),98% (active),99% (active),97% (active)
CCCCCCCCCCCCCCCCCC(=O)Nc1ccn(C2OC(CO)C(O)C2O)c(=O)n1 (centres undefined),19%,4%,75.2% (active),9%,15%,83.6% (active),43%,41%,67.8%,40%,45%,80.2% (active),48%,43%,82.3% (active),15%,4%,82.8% (active)
CCSc1c2ccccc2nc2c(OC)ccc(OC)c12,3%,70% (active),88.7% (active),-3%,23%,35.4%,-7%,30%,63.1%,-7%,-7%,48.7%,-7%,20%,39.4%,-3%,54%,90.3% (active)
